Measured values reported in PubChem BioAssay (NCI).
Several values for one entry are separate records, joined by “and”; a condition that tells them apart may be missing. Equal entries are not always repeated. About 83,000 compounds went through this panel and 20% of them were active in at least one assay; those are over-represented in the sample as a whole.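 48-hour exposure, single concentration, 96-well plates; percent growth endpoint where 0 means no net growth. Active: below 10.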

Key:
Assay in all cases: NCI-60 one-dose screen, 48 h (100 = growth as untreated, 0 = no growth, -100 = all killed)
Conditions in all cases: 10 µM unless noted
[1] = test system: SK-MEL-2 melanoma
[2] = test system: EKVX NSCLC
[3] = test system: SN12C renal
[4] = test system: UO-31 renal
[5] = test system: TK-10 renal
[6] = test system: ACHN renal
[7] = test system: CAKI-1 renal
[8] = test system: CCRF-CEM leukemia
[9] = test system: MOLT-4 leukemia
[10] = test system: A498 renal

Measured: growth

S=c1nn[nH]n1C1CCCCC1
inactive: [1] 129% | [2] 106% | [3] 105% | [4] 100% | [5] 118% | [6] 109% | [7] 108% | [8] 93.9% | [9] 115%

N#Cc1c(N)nc2c(c(-c3ccc(Cl)cc3)nn2-c2ccccc2)c1C#N
inactive: [1] 122% [100 µM] | [2] 83% [100 µM] | [3] 105% [100 µM] | [4] 96.6% [100 µM] | [5] 128% [100 µM] | [6] 86.9% [100 µM] | [7] 108% [100 µM] | [8] 98.9% [100 µM] | [9] 114% [100 µM]

C(#CCN1CCOCC1)CCCN1CCOCC1
inactive: [1] 108% and 117% | [2] 104% and 83.1% | [3] 102% | [4] 97.6% and 89.6% | [5] 109% and 86.2% | [6] 101% and 98.3% | [7] 98.1% and 94.7% | [8] 107% | [9] 109% and 113%

COc1ccc2oc3c(ccc[n+]3C)c(=O)c2c1
inactive: [1] 99.6% | [2] 93.3% | [3] 110% | [4] 91.9% | [5] 97.6% | [6] 99.1% | [7] 98.2% | [8] 110% | [9] 103%

CCOC(=O)CN1CCC(C(=O)OCC)CC1
inactive: [1] 111% | [2] 127% | [3] 99.7% | [4] 94.9% | [5] 106% | [6] 111% | [7] 116% | [8] 89.5% | [9] 106%

CC(=O)Oc1ccc(C(c2ccc(OC(C)=O)cc2)c2ccccn2)cc1
inactive: [1] 107% and 94.3% | [2] 82.5% and 87.8% | [3] 29.3% and 30.9% | [4] 74.3% and 89.2% | [5] 77.1% and 86.1% | [6] 82.5% and 81.1% | [7] 100% and 117% | [10] 91.1% | [8] 98.8% and 90.9% | [9] 93.3% and 103%

Cc1cc(O)c(C(C)C)cc1N=O
inactive: [1] 103% and 111% | [2] 101% and 102% | [3] 95.7% and 105% | [4] 106% and 92.5% | [5] 101% and 99.7% | [6] 95% and 91.5% | [7] 104% and 107% | [8] 90.3% | [9] 98.1%

CN(C)C(=S)N(C)C
inactive: [1] 104% | [2] 127% | [3] 104% | [4] 98.4% | [5] 99.2% | [6] 104% | [7] 98.6% | [8] 97.5% | [9] 109%

Nc1ccc2ccc(NS(=O)(=O)N3CCCCC3)cc2c1
inactive: [1] 85.4% | [2] 61.7% | [3] 43.2% | [4] 64.8% | [5] 47.1% | [6] 56.7% | [7] 43.4% | [10] 29.3% | [8] 18.3% | [9] 18%

Cc1ccc(N)cc1S(=O)(=O)O
inactive: [1] 120% | [2] 109% and 105% | [3] 103% and 106% | [4] 84.4% and 91.5% | [5] 75% and 135% | [6] 101% and 118% | [7] 96.8% and 106% | [10] 113% | [8] 60.6% and 109% | [9] 94.4%

CCCCCCC(C)CC1=C(O)c2ccccc2C(=O)C1=O (centres undefined)
inactive: [1] 68.9% | [2] 62% | [3] 46.6% | [4] 42.7% | [5] 60.5% | [6] 37.5% | [7] 39.7% | [10] 54.3% | [8] 33.3% | [9] 26.6%

CCCCOC1NC(=O)NC(=O)C1(F)C(=O)OCC (centres undefined)
inactive: [1] 97.8% and 101% | [2] 74.8% | [3] 90.2% and 59.9% | [4] 55.2% and 51.3% | [5] 65.5% and 71.7% | [6] 82% and 67.4% | [7] 45.3% and 62.3% | [10] 78.9% and 112% | [8] 72.6% | [9] 92% and 65.2%

CCC(C)(O)CCC(C)(O)CC (centres undefined)
inactive: [1] 116% | [2] 99.4% | [3] 108% | [4] 91% | [5] 103% | [6] 111% | [7] 101% | [8] 101% | [9] 102%

O=C1Cc2ccccc2C(=O)N1
inactive: [1] 92.4% | [2] 99.2% | [3] 96.7% | [4] 75.5% | [5] 91% | [6] 82.1% | [7] 77% | [10] 103% | [8] 41.1% | [9] 69.8%

NNC(=O)Nc1ccccc1
inactive: [1] 106% | [2] 96.2% | [3] 101% | [4] 90% | [5] 110% | [6] 100% | [7] 96.1% | [10] 85.2% | [8] 104% | [9] 114%

Cc1c(O)nc(N)[nH]c1=O
inactive: [1] 123% | [2] 106% | [3] 109% | [4] 82.9% | [5] 126% | [6] 108% | [7] 110% | [8] 90.1% | [9] 102%

Cn1c(N)c(N=O)c(=O)n(C)c1=O
inactive: [1] 108% and 102% | [2] 97.4% and 95.9% | [3] 109% and 93.8% | [4] 82% and 92.5% | [5] 120% and 92.8% | [6] 109% | [7] 102% | [8] 106% and 116%

O=C(O)c1ccc2c3ccc(C(=O)O)c4c(C(=O)O)ccc(c5ccc(C(=O)O)c1c25)c43
inactive: [1] 91.3% | [2] 101% | [3] 101% | [4] 85.8% | [5] 117% | [6] 107% | [7] 80% | [8] 111% | [9] 106%

Clc1ccc2sc(-c3ccccc3)nc2c1
inactive: [1] 77.2% | [2] 88.1% | [3] 95.6% | [4] 77.6% | [5] 126% | [6] 89.6% | [7] 90.7% | [10] 92.5% | [8] 87% | [9] 92.3%

NCCCCCC(=O)O
inactive: [1] 110% [middle of 4 runs] | [2] 109% [middle of 4 runs] | [3] 107% [middle of 4 runs] | [4] 89.3% [middle of 4 runs] | [5] 115% and 104% and 98.9% | [6] 103% [middle of 4 runs] | [7] 94% [middle of 4 runs] | [8] 101% and 90.4% and 108% | [9] 105% and 88.6% and 108%

CCC(C)NC(=O)c1ccccc1C (centres undefined)
inactive: [1] 104% | [2] 91.2% | [3] 96.5% | [4] 94.2% | [5] 99.3% | [6] 95.4% | [7] 95.3% | [8] 103% | [9] 114%

O=C(O)COc1ccccc1F
inactive: [1] 102% | [2] 111% | [3] 98.3% | [4] 103% | [5] 109% | [6] 108% | [7] 93.2% | [8] 92.3% | [9] 95.3%

NCCSSC/C=C\CSSCCN
inactive: [1] 113% | [2] 123% | [3] 98.6% | [4] 80% | [5] 107% | [6] 110% | [7] 101% | [10] 88.9% | [8] 95.8% | [9] 98%

O=c1[nH]nnc2cc(Cl)ccc12
inactive: [1] 121% and 144% | [2] 105% and 97.3% | [3] 105% and 100% | [4] 70.5% and 76.3% | [5] 99.3% and 105% | [6] 97.6% and 101% | [7] 92.2% and 95.8% | [8] 114% and 103% | [9] 104% and 95.9%
